Hit rate of the full screen: of about 59,000 compounds, about 6,500 (11%) were called active. Not shown: some 15% with an inconclusive outcome. No stated cut-off is given here; in the data, active means max dye-equivalent concentration above about 10 nM; inconclusive means mostly about 1.1 nM to 9.6 nM; inactive means weaker than that. Shown is part of a subset that was picked to be rich in actives.

The assay can be described thus: qHTS Assay for Spectroscopic Profiling in A350 Spectral Region. The following applies: Compound autofluorescence, 340/450 nm, Alexa 350 dye-equivalents; hits give high values. (Quantitative high-throughput screening tests each substance at several concentrations.)
With `CC(C)(C)n1nnnc1C(c1ccc2ncccc2c1)N1CCSCC1` (stereo not given), the max dye-equivalent concentration entry is “inactive”.

Regarding `CN(CCc1ccccn1)S(=O)(=O)c1ccc2c3c(cccc13)C(=O)N2`, the max dye-equivalent concentration is 790 nM (active).

Regarding `CCOc1cc2[nH]c(=S)n(CCCN3CCCC3=O)c(=O)c2cc1OCC`, the max dye-equivalent concentration entry was “inactive”.

On to `Cc1cc(N2CCCCC2)nc2ccc(Cc3ccc4nc(N5CCCCC5)cc(C)c4c3)cc12`, for which the max dye-equivalent concentration was 43 nM (active).

Take `COc1ccc(C2OC(=O)CC2C(=O)NC(C)C)cc1` (stereo not given): the max dye-equivalent concentration entry is “inactive”.

Consider `Cc1cc(C)c2nc3c(c([C@H](O)[C@@H]4CCCCN4)c2c1)CC/C3=C/c1ccc(Cl)cc1`, for which the max dye-equivalent concentration entry is “inactive”.

As to `Cn1c(=O)c2c(nc(SCC(=O)Nc3ccccc3N3CCCCC3)n2C)n(C)c1=O`, the max dye-equivalent concentration result was “inactive”.

For `Cc1cccc(C)c1NC(=O)N1CC=C(n2c(=O)[nH]c3ccccc32)CC1`, the max dye-equivalent concentration entry is “inactive”.

As to `C=CCn1c(SCc2nnc(-c3ccccc3)o2)nnc1C(O)c1ccccc1` (stereo not given), the max dye-equivalent concentration entry was “inactive”.

Consider `O=C(O)Cc1ccc(NC(=O)c2cccs2)cc1`, for which the max dye-equivalent concentration result is “inactive”.

On to `Cc1ccc(C(=O)O)cc1S(=O)(=O)NCC1CCCO1` (stereo not given), for which the max dye-equivalent concentration entry is “inactive”.

With `CCCSc1nc2c(c(=O)n(C)c(=O)n2C)n1Cc1ccc(C)cc1`, the max dye-equivalent concentration entry is “inactive”.

For the compound `COC(=O)c1ccc(CSc2ccccc2C)o1`, the max dye-equivalent concentration entry is “inactive”.

Regarding `Cc1nonc1OCCn1nnnc1N`, the max dye-equivalent concentration result is “inactive”.

Turning to `COc1ccc(C(=O)N2CCC3(CCCN(C(c4ccccc4)c4ccccc4)C3)CC2)cc1`, the max dye-equivalent concentration result was “inactive”.

Turning to `COc1ccc(C(=O)n2nc(-c3ccc(C)cc3)nc2N)cc1OC`, the max dye-equivalent concentration was 31 nM (active).

For `CCOC(=O)N1CCN(C(=O)c2n[nH]c(=O)c3ccccc23)CC1`, the max dye-equivalent concentration result is “inactive”.

On to `COC(=O)COc1ccc(S(=O)(=O)Nc2ccc(NC(C)=O)cc2)cc1`, for which the max dye-equivalent concentration result was “inactive”.

With `O=C(Nc1cccc2c1CCCC2)C1CCN(C(=O)NC2CCCCC2)CC1`, the max dye-equivalent concentration result is “inactive”.

Consider `COc1cccc(Oc2ccc(N)cc2)c1`, for which the max dye-equivalent concentration result is “inactive”.

Consider `CC1(C)CC(=O)C(C2=NC(C)(C)Cc3ccccc32)=C(O)C1`, for which the max dye-equivalent concentration entry is “inactive”.

In the case of `COc1ccc(CCNS(=O)(=O)c2ccc(F)cc2)cc1OC`, the max dye-equivalent concentration entry was “inactive”.

As for `O=C(CCCCn1c(=O)[nH]c2ccccc2c1=O)NCc1ccc2c(c1)OCO2`, the max dye-equivalent concentration entry was “inactive”.

For the compound `OCCCN1c2ccccc2Nc2nnc(-c3ccccc3)cc21`, the max dye-equivalent concentration is 110 nM (active).

Turning to `Cc1ccccc1CN1CCN(C(=O)c2cccc(F)c2)CC1`, the max dye-equivalent concentration result is “inactive”.

In the case of `Cc1ccc(S(=O)(=O)N2CCC(N3CCCCCC3)CC2)cc1`, the max dye-equivalent concentration entry is “inactive”.

Consider `O=C(Nn1cnc2ccccc2c1=O)c1ccc(F)cc1Cl`, for which the max dye-equivalent concentration entry was “inactive”.

As for `Cc1nc(NCc2ccccc2)c(C(N)=O)c2c1COC(C)(C)C2`, the max dye-equivalent concentration was 150 nM (active).

On to `CCCC(=O)Nc1ccc(Cl)c(NC(=O)c2ccc(Br)o2)c1`, for which the max dye-equivalent concentration result is “inactive”.

Turning to `Nc1ccc2c3c(cccc13)C(=O)NC2=O`, the max dye-equivalent concentration entry was “inactive”.

Regarding `CC1CCCCN1CC(=O)NCc1ccc2c(c1)OCO2` (stereo not given), the max dye-equivalent concentration was 50 nM (active).

With `Cc1csc(NC(=O)NC2(C(F)(F)F)Oc3ccccc3O2)n1`, the max dye-equivalent concentration was 100 nM (active).

Consider `O=C(COC(=O)c1ccc(Oc2ccccc2)cc1)Nc1nnc(-c2ccccc2)o1`, for which the max dye-equivalent concentration result is “inactive”.

`CC1CCCCN1S(=O)(=O)c1ccc(C(=O)Nc2nnc(-c3cccs3)o2)cc1` (stereo not given): the max dye-equivalent concentration entry was “inactive”.

Consider `Cc1cccc(C(=O)Nc2ccc(CC(=O)O)cc2)c1`, for which the max dye-equivalent concentration entry is “inactive”.

With `CC(=O)OC(C)C[N+](C)(C)C` (stereo not given), the max dye-equivalent concentration was 570 nM (active).

Take `CCOC(=O)c1c(C)oc2ccc(OCC(=O)N(CC)CC)cc12`: the max dye-equivalent concentration entry was “inactive”.

Turning to `O=C(NCc1ccccn1)Nc1ccc(F)cc1`, the max dye-equivalent concentration entry is “inactive”.

`CC1(C)SC2c3ccccc3C(=O)N2[C@@H]1C(=O)NCc1ccco1` (stereo not given in full): the max dye-equivalent concentration result was “inactive”.

Consider `C[C@@H](Nc1nc(-c2ccccc2)nc2c1oc1ccccc12)C(=O)O`, for which the max dye-equivalent concentration result was “inactive”.

`CN1C(C)(C)CC(NC(=O)CCC(=O)NC2CC(C)(C)N(C)C(C)(C)C2)CC1(C)C`: the max dye-equivalent concentration entry was “inactive”.

With `Cc1nc(NC(=O)CCC(=O)O)sc1C(=O)N(C)C`, the max dye-equivalent concentration entry is “inactive”.

With `O=C(O)/C(=C/c1c(C(=O)O)[nH]c2cc(Cl)cc(Cl)c12)c1ccccc1`, the max dye-equivalent concentration entry was “inactive”.

For the compound `Cc1ccc(C)c(NC(=O)C2CC(=O)N(C(C)C)C2)c1` (stereo not given), the max dye-equivalent concentration entry was “inactive”.

Take `CCCN(CCC)CCNC(=O)c1cc2c(C)nc3ccccc3c2o1`: the max dye-equivalent concentration was 18 nM (active).

For the compound `CSc1ccc(S(=O)(=O)Nc2cccc(F)c2)cc1`, the max dye-equivalent concentration result is “inactive”.

Consider `CC1CCCCC1NC(=O)CCS(=O)(=O)c1cccc2nonc12` (stereo not given), for which the max dye-equivalent concentration entry was “inactive”.

As to `CCOC(=O)C1CCN(C(=O)c2oc3ccc(S(=O)(=O)N4CCCCCC4)cc3c2C)CC1`, the max dye-equivalent concentration entry is “inactive”.

Take `COc1cccc(-n2cc3c(c2-c2ccccc2)c(=O)n(C)c(=O)n3C)c1`: the max dye-equivalent concentration is 10 nM (active).

Consider `Cc1c(O)c(Br)c(C)c(O)c1Br` (tested in a mixture with another compound), for which the max dye-equivalent concentration result was “inactive”.

With `COc1cc(NS(=O)(=O)c2ccc(NC(C)=O)cc2)cc(OC)c1`, the max dye-equivalent concentration entry was “inactive”.

`O=C1[C@@H]2C(Cc3ccc(O)cc3)NC3(C(=O)Nc4ccc(F)cc43)[C@@H]2C(=O)N1c1ccc(F)cc1` (stereo not given in full): the max dye-equivalent concentration result was “inactive”.

`O=C(CCN1C(=O)c2ccncc2C1=O)Nc1ccc2c(c1)OCCO2`: the max dye-equivalent concentration result was “inactive”.

`N#C/C(=C1\CCCN1)c1nc(-c2ccccc2)cs1`: the max dye-equivalent concentration entry is “inactive”.

Take `CCOc1ccc2[nH]c(=O)c(CN(Cc3nnnn3Cc3ccccc3)CC3CCCO3)cc2c1` (stereo not given): the max dye-equivalent concentration is 150 nM (active).

Turning to `Cc1ccc(S(=O)(=O)NCc2nc3ccccc3c(=O)n2N)cc1`, the max dye-equivalent concentration result was “inactive”.

In the case of `COc1ccc(CCN(Cc2cc3cccc(C)c3[nH]c2=O)C(=O)N2CCCC2)cc1OC`, the max dye-equivalent concentration result was “inactive”.

Regarding `CCOc1c(N2CCCCC2)c(=O)c1=O`, the max dye-equivalent concentration result was “inactive”.

Take `FC(F)(F)c1cccc(Nc2ncnc3ccccc23)c1`: the max dye-equivalent concentration entry was “inactive”.

As for `O=C(c1cc(C(F)(F)F)cc(C(F)(F)F)c1)N1CCC2(CCCN(Cc3ccncc3)C2)CC1`, the max dye-equivalent concentration result was “inactive”.

As to `O=S(=O)(NCc1ccc2c(c1)OCO2)c1cccc2nsnc12`, the max dye-equivalent concentration result is “inactive”.

Consider `O=C(CSc1nc2ncccc2[nH]1)Nc1ccc2c(c1)OCCO2`, for which the max dye-equivalent concentration result is “inactive”.

Regarding `O=c1[nH]c(=O)n([C@H]2C[C@H](O)[C@H](CO)O2)cc1Br`, the max dye-equivalent concentration entry was “inactive”.

`CCN(CC)S(=O)(=O)c1ccc2[nH]cc(C(=O)NCCc3ccccc3)c(=O)c2c1`: the max dye-equivalent concentration entry is “inactive”.

In the case of `CCc1nc2oc3ccccc3c(=O)c2c(=O)n1Cc1ccc(OC)cc1`, the max dye-equivalent concentration result was “inactive”.

Turning to `COCCN1Cc2cccc(C(=O)Nc3ccccc3OC)c2C1=O`, the max dye-equivalent concentration entry was “inactive”.

Turning to `O=S(=O)(Nc1ccccn1)c1ccc(Oc2ccccc2)cc1`, the max dye-equivalent concentration result was “inactive”.

As for `Cc1ccc(C(=O)Nc2nnc(-c3cccs3)s2)cc1C`, the max dye-equivalent concentration is 72 nM (active).

Take `COc1ccc(-c2cn3ccsc3n2)cc1`: the max dye-equivalent concentration entry is “inactive”.

For `CCCOc1ccc(/C(O)=C2/C(=O)C(=O)N(CCN(C)C)C2c2ccc(OC)c(OC)c2)cc1` (stereo not given), the max dye-equivalent concentration entry was “inactive”.

Values taken from PubChem BioAssay AID590 (National Center for Advancing Translational Sciences (NCATS), 2007).
